We go through nine compounds from PubChem BioAssay (NCI).

The panel holds about 83,000 compounds, 20% with a hit somewhere; the sample as a whole holds those more often.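 Results are percent growth after 48 hours of single-concentration exposure. 100 means growth as in untreated cells, lower positive values show inhibition; negative values down to -100 show cell death.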 Values without a mark were called inactive. The source made the active and inactive calls. Rule for the calls: active = growth percent below 10; inactive = the rest.

Some test systems named below: EKVX NSCLC; SN12C renal; UO-31 renal; TK-10 renal; ACHN renal; CAKI-1 renal; A498 renal; CCRF-CEM leukemia; MOLT-4 leukemia; SR leukemia; RPMI-8226 leukemia; OVCAR-8 ovarian; OVCAR-5 ovarian; OVCAR-4 ovarian; SK-OV-3 ovarian; IGROV1 ovarian; OVCAR-3 ovarian; NCI/ADR-RES ovarian.
What all share (experiment): NCI-60 one-dose screen, 48 h (100 = growth as untreated, 0 = no growth, -100 = all killed)
Holding throughout (settings): 10 µM unless noted

In the case of `CO[C@H]1C[C@@H]2CC[C@@H](C)[C@@](O)(O2)C(=O)C(=O)N2CCCC[C@H]2C(=O)O[C@H]([C@H](C)C[C@@H]2CC[C@@H](OP(C)(C)=O)[C@H](OC)C2)CC(=O)[C@H](C)/C=C(\C)[C@@H](O)[C@@H](OC)C(=O)[C@H](C)C[C@H](C)\C=C/C=C/C=C/1C`, the growth was 49.8% with EKVX NSCLC; 53.9% with SN12C renal; 27.3% with UO-31 renal; 46% in the assay with TK-10 renal; 54.4% in the assay on ACHN renal; 50.1% in the assay with CAKI-1 renal. Further, the growth is 2.06% (active) in the assay on A498 renal; 37.2% in the assay with CCRF-CEM leukemia; 28.8% in the assay on MOLT-4 leukemia; 13.1% in the assay with SR leukemia; 34.8% in the assay with RPMI-8226 leukemia; 34.3% with OVCAR-8 ovarian. For the same compound, the growth in the assay with OVCAR-5 ovarian is 60.7%; in the assay on OVCAR-4 ovarian it was 28.6%; in the assay with SK-OV-3 ovarian, 12.2%; with IGROV1 ovarian, 24.4%; with OVCAR-3 ovarian, 59.7%; in the assay with NCI/ADR-RES ovarian, 51.4%.
`Cc1ccc(NC(=O)c2ccc(CN3CCN(C)CC3)cc2)cc1Nc1nc(-c2cccnc2)cs1`: the growth in the assay on EKVX NSCLC was 48.3%; in the assay on SN12C renal it was 74%; with UO-31 renal, 82.9%; with TK-10 renal it was 88.3%; with ACHN renal, 48.3%; with CAKI-1 renal, 78%. In addition, the growth is 64.8% with A498 renal; 11.8% in the assay on CCRF-CEM leukemia; 5.98% (active) in the assay on MOLT-4 leukemia; -3.75% (active) in the assay with SR leukemia; 13.2% with RPMI-8226 leukemia; 34.5% in the assay on OVCAR-8 ovarian. Moreover, the growth in the assay on OVCAR-5 ovarian is 98.7%; in the assay on OVCAR-4 ovarian, 62.6%; in the assay on SK-OV-3 ovarian, 75.3%; in the assay with IGROV1 ovarian it was 62.3%; in the assay with OVCAR-3 ovarian it was 79.6%; with NCI/ADR-RES ovarian it was 55.7%.
Take `CS(=O)(=O)N1CCc2c(-c3cnc(N)nc3)nc(N3CCOCC3)nc21`: the growth was 10.2% in the assay on EKVX NSCLC; 8.6% (active) in the assay on SN12C renal; -21.8% (active) in the assay with UO-31 renal; -21.4% (active) with TK-10 renal; 0.427% (active) in the assay on ACHN renal; -8.15% (active) in the assay on CAKI-1 renal. The growth is -49.9% (active) with A498 renal; 22.2% in the assay on CCRF-CEM leukemia; 9.81% (active) in the assay with MOLT-4 leukemia; 6.13% (active) with SR leukemia; 18.1% in the assay with RPMI-8226 leukemia; 6.31% (active) in the assay with OVCAR-8 ovarian. In addition, the growth in the assay with OVCAR-5 ovarian is 4.76% (active); in the assay with OVCAR-4 ovarian, -5.74% (active); with SK-OV-3 ovarian it was -40.6% (active); with IGROV1 ovarian it was -38.1% (active); in the assay on OVCAR-3 ovarian, 9.64% (active); in the assay on NCI/ADR-RES ovarian, 12.9%.
Take `O=C(c1ccc(/C=C/c2n[nH]c3ccccc23)cc1)N1CCNCC1`: the growth in the assay on EKVX NSCLC was 71%; in the assay with SN12C renal, 22.5%; in the assay with UO-31 renal, -7.82% (active); in the assay with TK-10 renal it was 53%; in the assay with ACHN renal, 36.5%; with CAKI-1 renal, 11.7%. Also, the growth with A498 renal was 37.9%; in the assay on CCRF-CEM leukemia, 53.2%; in the assay on MOLT-4 leukemia, 19.9%; in the assay with SR leukemia, 5.24% (active); with RPMI-8226 leukemia, 48.9%; with OVCAR-8 ovarian, 58.8%. The growth with OVCAR-5 ovarian is 14.4%; with OVCAR-4 ovarian, 54.8%; with SK-OV-3 ovarian it was 48.5%; with IGROV1 ovarian, 33.5%; in the assay with OVCAR-3 ovarian it was 66.8%; in the assay with NCI/ADR-RES ovarian, 82.1%.
Take `C=CC(=O)Nc1cc2c(Nc3ccc(F)c(Cl)c3)ncnc2cc1C#CC(C)(C)N1CCN(C)CC1`: the growth is -93% (active) in the assay on EKVX NSCLC; -87.7% (active) in the assay on SN12C renal; -99.8% (active) in the assay with UO-31 renal; -97.5% (active) in the assay on TK-10 renal; -100% (active) with ACHN renal; -99.8% (active) in the assay with CAKI-1 renal. Besides, the growth is -96.3% (active) with A498 renal; -11.5% (active) with CCRF-CEM leukemia; -23.1% (active) with MOLT-4 leukemia; -14.2% (active) in the assay with SR leukemia; -34.2% (active) with RPMI-8226 leukemia; -73.5% (active) with OVCAR-8 ovarian. Also, the growth was -95.5% (active) in the assay with OVCAR-5 ovarian; -96.2% (active) with OVCAR-4 ovarian; -96.6% (active) in the assay with SK-OV-3 ovarian; -73.9% (active) in the assay with IGROV1 ovarian; -96.7% (active) in the assay with OVCAR-3 ovarian; -52.2% (active) in the assay on NCI/ADR-RES ovarian.
As for `Cn1ccnc1C(=O)/C=C/c1ccc(CC(=O)Nc2ccc(S(F)(F)(F)(F)F)cc2)cc1`, the growth with EKVX NSCLC was -27.4% (active); with SN12C renal, -11.8% (active); in the assay with UO-31 renal it was -90.5% (active); in the assay with TK-10 renal, 5.88% (active); with ACHN renal, -21.6% (active); with CAKI-1 renal it was -31.4% (active). Further, the growth in the assay with A498 renal was 13.5%; in the assay on CCRF-CEM leukemia, 8.93% (active); in the assay on MOLT-4 leukemia it was -10.5% (active); in the assay on SR leukemia, 0.968% (active); in the assay on RPMI-8226 leukemia, -18.8% (active); in the assay with OVCAR-8 ovarian, -14.1% (active). Also, the growth is -38.1% (active) with OVCAR-5 ovarian; 17.5% in the assay with OVCAR-4 ovarian; 18.4% with SK-OV-3 ovarian; -17.5% (active) in the assay with IGROV1 ovarian; 6.7% (active) in the assay on OVCAR-3 ovarian; 7.59% (active) with NCI/ADR-RES ovarian.
On to `C[C@]12O[C@H](C[C@]1(O)CO)n1c3ccccc3c3c4c(c5c6ccccc6n2c5c31)CNC4=O`, for which the growth was -8.26% (active) in the assay with EKVX NSCLC; -42% (active) in the assay on SN12C renal; -63.1% (active) in the assay with UO-31 renal; -81.5% (active) in the assay on TK-10 renal; -8.21% (active) in the assay on ACHN renal; -96.5% (active) in the assay on CAKI-1 renal. Also, the growth in the assay on A498 renal is -96.1% (active); with CCRF-CEM leukemia, 0.654% (active); with MOLT-4 leukemia, -18% (active); in the assay on SR leukemia, -14.4% (active); with RPMI-8226 leukemia, -41.3% (active); in the assay on OVCAR-8 ovarian, -32.5% (active). Moreover, the growth in the assay with OVCAR-5 ovarian was 4.92% (active); with OVCAR-4 ovarian it was -23% (active); in the assay on SK-OV-3 ovarian it was -46.3% (active); with IGROV1 ovarian, -26.3% (active); with OVCAR-3 ovarian, 0.931% (active); with NCI/ADR-RES ovarian it was -38.1% (active).
With `Cc1cc(C(=O)NOCCO)c(Nc2ccc(I)cc2F)n(C)c1=O`, the growth in the assay on EKVX NSCLC was 56.7%; in the assay on SN12C renal it was 68.3%; in the assay with UO-31 renal it was 46.3%; in the assay on TK-10 renal it was 48%; in the assay on ACHN renal, 64.3%; with CAKI-1 renal, 40.6%. In addition, the growth is -14% (active) in the assay with A498 renal; 85% in the assay on CCRF-CEM leukemia; 83.7% in the assay on MOLT-4 leukemia; 71.3% in the assay with SR leukemia; 78.8% with RPMI-8226 leukemia; 67.9% in the assay on OVCAR-8 ovarian. For the same compound, the growth is 20.3% with OVCAR-5 ovarian; 71.3% in the assay on OVCAR-4 ovarian; 57.3% in the assay on SK-OV-3 ovarian; 28% in the assay with IGROV1 ovarian; 106% in the assay with OVCAR-3 ovarian; 76.2% in the assay on NCI/ADR-RES ovarian.
For `COC1CCC(N2C(=O)CNc3ncc(-c4ccc(C(C)(C)O)nc4)nc32)CC1` (configuration not stated), the growth in the assay on EKVX NSCLC is 10.9%; in the assay with SN12C renal, 7.07% (active); with UO-31 renal, -10.7% (active); with TK-10 renal it was -13.4% (active); with ACHN renal it was 7.04% (active); with CAKI-1 renal, -1.6% (active). Moreover, the growth with A498 renal is -23.8% (active); with CCRF-CEM leukemia, 11.4%; in the assay with MOLT-4 leukemia, 0.972% (active); in the assay with SR leukemia it was -0.973% (active); in the assay on RPMI-8226 leukemia, -2.19% (active); in the assay with OVCAR-8 ovarian, 5.09% (active). Moreover, the growth in the assay on OVCAR-5 ovarian was 9.72% (active); with OVCAR-4 ovarian it was -7.38% (active); with SK-OV-3 ovarian, -27.6% (active); in the assay with IGROV1 ovarian, -2.9% (active); in the assay on OVCAR-3 ovarian, 8.66% (active); in the assay with NCI/ADR-RES ovarian it was 3.73% (active).
